Measurements taken from PubChem BioAssay (NCI).
Compounds without any hit were thinned out: in the full panel of roughly 83,000, 20% have a hit.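 Growth was measured after 48 h exposure to one concentration of compound in 96-well plates. Values under 10 count as active.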 Calls of active or inactive are those of the source.

Legend:
Assay in all cases: NCI-60 one-dose screen, 48 h (100 = growth as untreated, 0 = no growth, -100 = all killed)
Details in all cases: 10 µM unless noted
HCT-15 colon = test system: HCT-15 colon
HT29 colon = test system: HT29 colon
SNB-75 CNS = test system: SNB-75 CNS
SNB-19 CNS = test system: SNB-19 CNS
U251 CNS = test system: U251 CNS
PC-3 prostate = test system: PC-3 prostate
SK-MEL-5 melanoma = test system: SK-MEL-5 melanoma
UACC-62 melanoma = test system: UACC-62 melanoma
LOX IMVI melanoma = test system: LOX IMVI melanoma
SK-MEL-28 melanoma = test system: SK-MEL-28 melanoma
EKVX NSCLC = test system: EKVX NSCLC
SN12C renal = test system: SN12C renal
UO-31 renal = test system: UO-31 renal
TK-10 renal = test system: TK-10 renal
ACHN renal = test system: ACHN renal
CAKI-1 renal = test system: CAKI-1 renal
A498 renal = test system: A498 renal
CCRF-CEM leukemia = test system: CCRF-CEM leukemia
MOLT-4 leukemia = test system: MOLT-4 leukemia
SK-MEL-2 melanoma = test system: SK-MEL-2 melanoma

Measured: growth

CCN(CC)CCOCC[C@H]1CC[C@H]2[C@@H]3[C@H](C)Cc4cc(OS(N)(=O)=O)ccc4[C@H]3CC[C@]12C
active: HCT-15 colon -37% | HT29 colon -63.8% | SNB-75 CNS -42.7% | SNB-19 CNS -94.4% | U251 CNS -71% | PC-3 prostate -88.8% | SK-MEL-5 melanoma -90.4% | UACC-62 melanoma -79.7% | LOX IMVI melanoma -65% | SK-MEL-28 melanoma -91.1% | EKVX NSCLC -23.4% | SN12C renal -62.9% | UO-31 renal -80.8% | TK-10 renal -56.8% | ACHN renal -65.9% | CAKI-1 renal -73.9% | A498 renal -91.6% | CCRF-CEM leukemia -26.8% | MOLT-4 leukemia -52.2%

C=CCN(/C=C/CN(CC=C)CC=C)CC=C
inactive: HCT-15 colon 100% | HT29 colon 100% | SNB-75 CNS 85.8% | SNB-19 CNS 97.8% | U251 CNS 97.3% | PC-3 prostate 89.4% | SK-MEL-5 melanoma 109% | UACC-62 melanoma 101% | LOX IMVI melanoma 103% | SK-MEL-28 melanoma 98.5% | SK-MEL-2 melanoma 115% | SN12C renal 104% | UO-31 renal 90.1% | TK-10 renal 96.9% | ACHN renal 93.2% | CAKI-1 renal 69.7% | A498 renal 91.8% | MOLT-4 leukemia 96.4%

CNc1nc(NC2CCCC2)nc(Sc2ccc(OC)cc2)n1
inactive: HCT-15 colon 24.8% [100 µM] | SNB-75 CNS 48.9% [100 µM] | SNB-19 CNS 40.4% [100 µM] | U251 CNS 25.8% [100 µM] | SK-MEL-5 melanoma 11.6% [100 µM] | UACC-62 melanoma 25.1% [100 µM] | LOX IMVI melanoma 22.4% [100 µM] | SK-MEL-28 melanoma 46.4% [100 µM] | SN12C renal 28.5% [100 µM] | UO-31 renal 12.8% [100 µM] | TK-10 renal 42.1% [100 µM] | ACHN renal 21% [100 µM] | A498 renal 10.1% [100 µM]
active: HT29 colon 3.05% [100 µM] | PC-3 prostate -7.58% [100 µM] | SK-MEL-2 melanoma 9.28% [100 µM] | CAKI-1 renal 0.0278% [100 µM] | MOLT-4 leukemia -5.92% [100 µM]

CCCCCc1c(C)[nH]c(/C=C2\N=C(c3ccc[nH]3)C=C2OCc2ccccc2)c1C
active: HCT-15 colon -60% [100 µM] | HT29 colon -80.9% [100 µM] | SNB-75 CNS -78.1% [100 µM] | SNB-19 CNS -92.8% [100 µM] | U251 CNS -93.7% [100 µM] | PC-3 prostate -69.5% [100 µM] | SK-MEL-5 melanoma -66.9% [100 µM] | UACC-62 melanoma -92.7% [100 µM] | LOX IMVI melanoma -62.6% [100 µM] | SK-MEL-28 melanoma -89.8% [100 µM] | SK-MEL-2 melanoma -75% [100 µM] | SN12C renal -77% [100 µM] | UO-31 renal -93.6% [100 µM] | TK-10 renal -81.3% [100 µM] | ACHN renal -91.5% [100 µM] | CAKI-1 renal -74.4% [100 µM] | A498 renal -79.2% [100 µM] | MOLT-4 leukemia -57.8% [100 µM]

NS(=O)(=O)c1ccc(-n2nc(-c3ccc(Br)cc3)ccc2=O)cc1
inactive: HCT-15 colon 43% [100 µM] | HT29 colon 63.9% [100 µM] | SNB-19 CNS 36.5% [100 µM] | U251 CNS 11.2% [100 µM] | PC-3 prostate 78.2% [100 µM] | SK-MEL-5 melanoma 65.1% [100 µM] | UACC-62 melanoma 53.6% [100 µM] | LOX IMVI melanoma 68.1% [100 µM] | SK-MEL-28 melanoma 80.9% [100 µM] | SK-MEL-2 melanoma 66.6% [100 µM] | SN12C renal 70.9% [100 µM] | UO-31 renal 89.2% [100 µM] | TK-10 renal 22.2% [100 µM] | ACHN renal 70.8% [100 µM] | CAKI-1 renal 75.1% [100 µM] | A498 renal 40.6% [100 µM] | MOLT-4 leukemia 92.6% [100 µM]
active: SNB-75 CNS 8.35% [100 µM]

COc1cc2c(cc1OC)C(CC1(O)CCCCC1)N(S(=O)(=O)c1ccc(C)cc1)CC2 (configuration not stated)
active: PC-3 prostate 2.56% [100 µM] | SK-MEL-2 melanoma 6.69% [100 µM] | A498 renal 0.608% [100 µM] | MOLT-4 leukemia 3.12% [100 µM]
inactive: HCT-15 colon 22.7% [100 µM] | HT29 colon 21.1% [100 µM] | SNB-75 CNS 40.8% [100 µM] | SNB-19 CNS 48.9% [100 µM] | U251 CNS 34.1% [100 µM] | SK-MEL-5 melanoma 18.7% [100 µM] | UACC-62 melanoma 27.4% [100 µM] | LOX IMVI melanoma 29.3% [100 µM] | SK-MEL-28 melanoma 55% [100 µM] | SN12C renal 42.3% [100 µM] | UO-31 renal 25.8% [100 µM] | TK-10 renal 40.9% [100 µM] | ACHN renal 18.5% [100 µM] | CAKI-1 renal 22% [100 µM]

COc1ccc(NC(=O)[C@@H]2C[C@H]2c2ccccc2)c(C(N)=O)c1
inactive: HCT-15 colon 89.5% | HT29 colon 95.5% | SNB-75 CNS 96.2% | SNB-19 CNS 96.3% | U251 CNS 97.2% | PC-3 prostate 90.2% | SK-MEL-5 melanoma 96.5% | UACC-62 melanoma 95.7% | LOX IMVI melanoma 93.6% | SK-MEL-28 melanoma 96.7% | SK-MEL-2 melanoma 89.9% | SN12C renal 96% | UO-31 renal 87.9% | TK-10 renal 96% | ACHN renal 102% | CAKI-1 renal 103% | A498 renal 98.1% | CCRF-CEM leukemia 94% | MOLT-4 leukemia 92.4%

COC(=O)[C@H](Cc1cn(C)cn1)NC(=O)[C@H](C)NC(=O)Nc1cc(C(F)(F)F)cc(C(F)(F)F)c1
inactive: HCT-15 colon 37.7% [100 µM] | CAKI-1 renal 73.1% [100 µM]
active: HT29 colon -67.5% [100 µM] | SNB-75 CNS -78.3% [100 µM] | SNB-19 CNS -82.5% [100 µM] | U251 CNS -93.8% [100 µM] | PC-3 prostate -83.7% [100 µM] | SK-MEL-5 melanoma -95.4% [100 µM] | UACC-62 melanoma -93% [100 µM] | LOX IMVI melanoma -81% [100 µM] | SK-MEL-28 melanoma -94.4% [100 µM] | SK-MEL-2 melanoma -90.1% [100 µM] | SN12C renal -82.4% [100 µM] | UO-31 renal -92.7% [100 µM] | TK-10 renal -96.4% [100 µM] | ACHN renal -90% [100 µM] | A498 renal -88.4% [100 µM] | MOLT-4 leukemia -27.4% [100 µM]

COc1ccc([N+](=O)[O-])c(S(=O)(=O)c2ccc(Cl)cc2)n1
active: CCRF-CEM leukemia -11.5% | MOLT-4 leukemia 2.58%
inactive: HCT-15 colon 27.2% | HT29 colon 73.7% | SNB-75 CNS 78% | SNB-19 CNS 92% | U251 CNS 95.6% | PC-3 prostate 92.3% | SK-MEL-5 melanoma 91.6% | UACC-62 melanoma 89.1% | LOX IMVI melanoma 10.7% | SK-MEL-28 melanoma 82% | SK-MEL-2 melanoma 92.9% | SN12C renal 74.5% | UO-31 renal 51.7% | TK-10 renal 81.1% | ACHN renal 26.9% | CAKI-1 renal 49.6% | A498 renal 110%

COc1ccc(N2CCN(CC(=O)N3CCN(c4nnc(-c5ccc(Cl)cc5)c(-c5ccc(Cl)cc5)n4)CC3)CC2)cc1
inactive: HCT-15 colon 45% | HT29 colon 40.9% | SNB-75 CNS 76.3% | SNB-19 CNS 76% | U251 CNS 52.3% | PC-3 prostate 22.5% | SK-MEL-5 melanoma 38% | UACC-62 melanoma 66.6% | LOX IMVI melanoma 49.6% | SK-MEL-28 melanoma 71.5% | EKVX NSCLC 53.4% | SN12C renal 67.7% | UO-31 renal 21.2% | TK-10 renal 84.2% | ACHN renal 52.3% | CAKI-1 renal 147% | A498 renal 38.1% | CCRF-CEM leukemia 20.6%
active: MOLT-4 leukemia -21.2%

CC(=O)c1ccc(NS(=O)(=O)c2ccc([N+](=O)[O-])cc2)cc1
inactive: HCT-15 colon 95.2% | HT29 colon 108% | SNB-75 CNS 97.7% | SNB-19 CNS 87.9% | U251 CNS 103% | PC-3 prostate 93.1% | SK-MEL-5 melanoma 96.9% | UACC-62 melanoma 75.1% | LOX IMVI melanoma 98.8% | SK-MEL-28 melanoma 123% | SK-MEL-2 melanoma 95.1% | SN12C renal 99.5% | TK-10 renal 100% | ACHN renal 93.8% | CAKI-1 renal 96.9% | A498 renal 90.5% | CCRF-CEM leukemia 93.8% | MOLT-4 leukemia 87.1%

CC1CC=CCC1C1OCC(C)(C)CO1 (configuration not stated)
inactive: HCT-15 colon 97.9% | HT29 colon 109% | SNB-75 CNS 90% | SNB-19 CNS 102% | U251 CNS 92.9% | PC-3 prostate 94.9% | SK-MEL-5 melanoma 104% | UACC-62 melanoma 102% | LOX IMVI melanoma 69.9% | SK-MEL-28 melanoma 105% | SK-MEL-2 melanoma 124% | SN12C renal 103% | UO-31 renal 97.7% | TK-10 renal 111% | ACHN renal 106% | CAKI-1 renal 106% | A498 renal 103% | MOLT-4 leukemia 102%

O=C1c2cccc3c([N+](=O)[O-])ccc(c23)C(=O)N1CCCCl
active: HCT-15 colon -82.6% [100 µM] | HT29 colon -63.2% [100 µM] | SNB-75 CNS -98.6% [100 µM] | SNB-19 CNS -97.8% [100 µM] | U251 CNS -97.4% [100 µM] | PC-3 prostate -90.8% [100 µM] | SK-MEL-5 melanoma -95.6% [100 µM] | UACC-62 melanoma -96.3% [100 µM] | LOX IMVI melanoma -85.5% [100 µM] | SK-MEL-28 melanoma -97.3% [100 µM] | SK-MEL-2 melanoma -94.9% [100 µM] | SN12C renal -93.1% [100 µM] | UO-31 renal -86.6% [100 µM] | TK-10 renal -50.2% [100 µM] | ACHN renal -96.1% [100 µM] | CAKI-1 renal -91.4% [100 µM] | A498 renal -92.4% [100 µM] | MOLT-4 leukemia -11.3% [100 µM]

Cc1nn2c(/C=C3/C(=O)Nc4cc(Cl)ccc43)c(-c3ccccc3)nc2s1
active: SNB-75 CNS -20.2% | U251 CNS -19.9% | SK-MEL-5 melanoma -24.7% | UACC-62 melanoma -25.4% | LOX IMVI melanoma -33.3% | SK-MEL-28 melanoma -49.4% | SK-MEL-2 melanoma 0.603% | SN12C renal -1.6% | UO-31 renal -72.3% | TK-10 renal -55.3% | ACHN renal -26.5% | CAKI-1 renal -50.4% | CCRF-CEM leukemia -14%
inactive: HCT-15 colon 37.8% | HT29 colon 36.6% | SNB-19 CNS 54% | PC-3 prostate 51.1% | A498 renal 80.2% | MOLT-4 leukemia 13.1%
